Screens (PubChem)
A selection: hits, their analogues and other compounds. The true share with any hit is near 8.9%.
NPSR antagonist: antagonists of human neuropeptide S receptor cAMP signaling | Q6W5P4 | CHO-NPSR cells, cAMP TR-FRET, antagonist mode | Potency, µM (top dose mostly 38.3 µM), inactives show top-dose activity change, negative = inhibition, hits mostly inhibitors | 220,000 compounds, 1% hits | AID 1461; note: potency is the fitted concentration of half-maximal effect; nearly all actives have a fitted effect of over 50% in size
Target sequence (Q6W5P4 whole entry, looked up): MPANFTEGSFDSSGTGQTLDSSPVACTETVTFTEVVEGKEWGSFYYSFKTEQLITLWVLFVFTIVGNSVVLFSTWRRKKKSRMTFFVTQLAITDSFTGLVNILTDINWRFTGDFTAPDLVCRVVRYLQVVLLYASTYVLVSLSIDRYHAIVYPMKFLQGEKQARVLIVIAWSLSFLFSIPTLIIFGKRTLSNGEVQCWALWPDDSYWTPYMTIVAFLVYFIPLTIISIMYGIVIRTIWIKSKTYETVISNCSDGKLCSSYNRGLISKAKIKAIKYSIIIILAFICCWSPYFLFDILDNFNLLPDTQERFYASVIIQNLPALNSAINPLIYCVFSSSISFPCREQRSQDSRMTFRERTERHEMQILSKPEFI
IMPase Li cell: membrane-permeable IMPase blocker, potentiated with lithium; 210,000 compounds, 0.35% hits; CHO-M1 cells, IP1 TR-FRET (IP-One), carbachol + lithium; AID 1457; Potency, µM (titrated, usually from 59.4 µM), for inactives: top-dose activity, negative = IMPase inhibition, usual class: inhibitors;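 note: IP1 builds up when IMPase is blocked and the TR-FRET signal falls; potency is the fitted concentration of half-maximal effect; plate controls were basal vehicle for no effect and high inhibitor control for full effect; nearly all actives have a fitted effect of over 50% in size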
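CHO cells stably expressing M1 receptor (2000/well, cultured 16–30 h) treated 30 min at 37C with compound plus low lithium. Cytosolic IP1 by TR-FRET (665/620 ratio and 620 channel) after 10 min lysis; AC50 by Hill fit.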
HPGD block: HPGD (human) dehydrogenase inhibition; purified HPGD, NADH fluorescence kinetic, PGE2 substrate; 150,000 compounds, 4.3% hits; P15428; Potency, µM, for the others: top-dose activity change, negative = inhibition, hits mostly inhibitors; AID 894; active = well fitted inhibition curve with a large enough effect, not every such curve was filed as active; inconclusive = small, poorly fitted or top-dose-only effect, or another doubt; inactive = no such curve, though single readings can be large or run the other way; note: potency is the fitted concentration of half-maximal effect
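NADH formation kinetics: reaction with 30 uM PGE2 and 1 mM NAD+ (final), 20 nM enzyme, Tris-HCl pH 8 with Tween 20, after 15 min compound preincubation at room temperature. Fluorescence change, last versus first of five reads.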
ALDH1A1 block: ALDH1A1 (human) enzyme inhibition. 220,000 compounds, 7.3% hits. P00352. Potency, µM (highest dose often 75.3 µM), without a hit: top-dose activity, negative = inhibition, usual class: inhibitors. Purified ALDH1A1, NADH fluorescence, propionaldehyde substrate; active = well fitted inhibition curve with a large enough effect, not every such curve was filed as active; inconclusive = small, poorly fitted or top-dose-only effect, or another doubt; inactive = no such curve, though single readings can be large or run the other way;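 note: potency is the fitted concentration of half-maximal effect; plate controls were no enzyme wells and a reference inhibitor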
12-hLO inh: inhibitors of human 12-lipoxygenase (ALOX12) | Potency, µM (doses to about 57.1 µM), inactives show at the top dose activity change, negative = inhibition, actives largely listed as inhibitors | purified 12-hLO, xylenol orange hydroperoxide absorbance | 150,000 compounds, 0.12% hits; note: potency is the fitted concentration of half-maximal effect; nearly all actives have a fitted effect of over 55% in size
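Xylenol orange chromogenic assay: hydroperoxide from 12hLO oxidises Fe(II), giving red-shifted Fe(III)-XO absorbance. Conditions: 150 nM enzyme, 40 uM arachidonic acid, 25 mM Hepes pH 7.0, 0.01% Triton X-100, 30 min, room temperature.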
IMPase inh: IMPase inhibition in cells. P97697. 120,000 tested, under 10 active. CHO-M1 cells, IP1 accumulation, HTRF TR-FRET ratio. inhibition (IP1 accumulation), % at 46.1 µM; active = well fitted curve in the direction sought with a large enough effect in the signal ratio, not every such curve was filed as active; inconclusive = small, poorly fitted or top-dose-only effect, or a change in a side signal; inactive = no such curve, though single readings can be large or run the other way; the % refers to the signal ratio;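 note: cells stimulated with carbachol in lithium chloride buffer; plate controls were DMSO basal wells for no effect and reference inhibitor wells for full effect; higher means more IMPase inhibition seen as more IP1 and lower FRET ratio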
Target sequence (P97697 whole entry, looked up): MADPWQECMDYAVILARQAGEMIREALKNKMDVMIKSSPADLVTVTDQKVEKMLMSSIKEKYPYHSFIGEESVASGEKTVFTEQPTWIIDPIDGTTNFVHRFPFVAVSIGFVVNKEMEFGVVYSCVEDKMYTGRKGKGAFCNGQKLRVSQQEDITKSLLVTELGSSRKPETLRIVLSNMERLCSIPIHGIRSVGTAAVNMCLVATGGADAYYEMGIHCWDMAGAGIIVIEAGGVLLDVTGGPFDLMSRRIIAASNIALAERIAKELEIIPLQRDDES
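CHO-M1 cells (CHO stably expressing M1 receptor), compound up to 46 uM final, stimulated with carbachol (50 uM as added) in buffer with 50mM LiCl, pH 7.4, 30 min at 37C. Cytosolic IP1 read by TR-FRET; AC50 from Hill fits.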
An asterisk follows results filed as active; ? = inconclusive; · = no result given; [ ] = remark or other dose. Unless noted, calls come from the whole dose curve; as a rule, active = well fitted curve in the direction sought with a large enough effect; inconclusive = small, poorly fitted or top-dose-only effect, or another doubt; inactive = no such curve, though single readings can be large; an effect the other way counts as inactive or inconclusive. Unless noted, % is set by controls: 0 for no effect and ±100 for the full control effect.

SMILES | NPSR antagonist | IMPase Li cell | HPGD block | ALDH1A1 block | 12-hLO inh | IMPase inh
CC(=O)c1cccc(NC(=S)NC(=O)c2ccc(C)cc2Cl)c1 | -10.4% | 17.6% | · | 8.91µM* | · | ·
Cc1ccc(-c2ccc(S(=O)(=O)N3CCN(C)CC3)cc2)cc1 | 1.3%[46.1 µM] | -19.6%[38.3 µM] | -10.6% | -3.2% | 6.4% | -7.4
Cc1ccc([N+](=O)[O-])c(C)c1 | · | 4.9% | -2.4% | -2.4% | -2.3% | ·
N#Cc1c(-c2ccccc2Cl)cc(C2CC2)nc1N | -8.5%[46.1 µM] | · | · | -3.0% | -7.1% | 8.2
CN(CC(=O)OCC(=O)Nc1ccccc1)S(=O)(=O)c1ccc(Cl)cc1 | -13.9%[46.1 µM] | 33.9%[38.3 µM] | -14.6% | 1.4% | -6.7% | -2.5
C/C(=N/NC(=O)C1CCN(S(=O)(=O)c2ccc(C)cc2)CC1)c1cccc([N+](=O)[O-])c1 | -18.6% | 7.1% | -8.4% | ? | -2.5% | ·
NC(=O)N/N=C/c1coc2ccc(O)cc2c1=O | 7.2% | · | · | 17.8µM* | · | ·
Cc1cccc(-n2nc(C(=O)Nc3ccccc3)n3c(=O)cc(-c4ccccc4)nc23)c1 | -22.1%[46.1 µM] | 7.3%[38.3 µM] | -7.7% | 10.1% | 4.8% | -1.6
CC(C)n1c2ccccc2c2nnc(SCC(=O)OCN3C(=O)c4ccccc4C3=O)nc21 | -14.0%[46.1 µM] | · | · | 4.1% | -7.6% | 8.0
CCC(=O)NC(=S)NNC(=O)c1ccc([N+](=O)[O-])cc1 | -6.5%[46.1 µM] | -8.7%[38.3 µM] | -26.9% | 20µM* | 7.1% | -8.9
CCn1c(SCC(N)=O)nc2c(c1=O)C1(CCCC1)Cc1ccccc1-2 | ? | -7.1%[38.3 µM] | -14.2% | ? | -7.3% | 11.0
CC(=O)N1CCC(=NNc2ncc(C(F)(F)F)cc2Cl)CC1 | 11.1% | 4.2% | · | 15.8µM* | · | ·
COc1ccc(CNC(=O)/C=C/C(=O)O)cc1 | -12.6% | · | · | -0.8% | · | ·
Cc1cc2c3c(c1)C(C)(c1ccccc1)CC(C)(C)N3C(=O)C21C(C#N)=C(N)OC2=C1C(=O)CC(C)(C)C2 (configuration not stated) | 10µM* | -1.7%[38.3 µM] | -18.1% | -10.1% | -9.1% | -0.5
CCOC(=O)CCCCC(=O)c1[nH]c(=O)[nH]c1CSc1nnc2c3cc(Br)ccc3n(C)c2n1 | -28.6% | 10.7% | · | 0.631µM* | · | ·
COc1ccccc1CNc1ncnc2ccc(-c3ccccc3CN(C)C)cc12 | · | 10.8% | -24.5% | 4.6% | 3.7% | ·
Cc1ccc(C)c(-n2c(C)cc(/C=N/NC(=O)c3c(C)nc4cc(C)ccn34)c2C)c1 | ? | 29.1% | ? | 12.6µM* | -0.3% | 4.9
O=Cc1ccc(-c2ccc(C(=O)O)cc2)o1 | -3.3% | · | · | · | · | ·
CC(C)CCOC(=O)C(C)Sc1n[nH]c(=O)[nH]c1=O (configuration not stated) | 5.0% | · | · | · | · | ·
COc1cc(OC)c(C2CC(=O)N3CN(c4ccccc4)CSC3=C2C#N)cc1OC (configuration not stated) | -11.7%[46.1 µM] | -3.3%[38.3 µM] | 10µM* | 8.91µM* | -22.1% | -4.1
O=[n+]1c2c(n([O-])c3c1CCCC3)CCCCC2 | -10.6%[46.1 µM] | -10.5%[38.3 µM] | -21.0% | 9.5% | 0.0% | 4.1
Cc1ccc(C2(O)CN(c3ccccc3C)C3=[N+]2CCS3)cc1 (configuration not stated) | -1.1% | 8.8% | -1.3% | 20µM* | -6.1% | -0.3
Cc1[nH]n(-c2ccccc2)c(=O)c1/C=N/n1c(C)nc2ccccc2c1=O | -16.1%[46.1 µM] | 13.7%[38.3 µM] | -23.5% | ? | 2.2% | 0.8
CC(C)[C@H](NC(=O)c1ccccc1Cl)C(=O)Nc1nc(-c2ccccn2)cs1 | -18.1% | -23.0% | · | ? | · | ·
CCCCCC(=O)Nc1cc2[nH]c(=O)cc(COC)c2cc1C | -10.8%[46.1 µM] | 11.2µM* | ? | ? | 6.2% | 4.7
CC1(C)CC(=O)C/C(=N\NC(=O)C2CC2c2ccccc2)C1 (configuration not stated) | -7.4% | -2.2% | · | 31.6µM* | · | ·
CC(CC(=O)NCC1CCCO1)c1ccccc1 (configuration not stated) | 16.5% | -3.4% | 15.8µM* | 14.8% | -4.0% | -2.7
CC1(C)CC(=O)C(N=Nc2cc3c(cc2[N+](=O)[O-])OCCO3)=C(O)C1 | -2.6% | 16.2% | · | 0.562µM* | · | ·
O=C(CCn1cnc2ccccc2c1=O)Nc1nc(-c2ccc(Br)cc2)cs1 | ? | -13.4% | -9.2% | 0.3% | -6.3% | -7.5
